Drawing on PMC7862700, “An all-to-all approach to the identification of sequence-specific readers for epigenetic DNA modifications on cytosine”, this text covers binding signal for two sequences.

Common to all, as to experiment: DAPPL (digital affinity profiling via proximity ligation, sequencing); 10 mM Tris-HCl pH 7.5, 50 mM NaCl, 1 mM DTT, 4% glycerol, room temperature, 30 min; GST-TFs on glutathione beads, 16-mer random dsDNA library, 0.1% formaldehyde crosslink after washing; high values mean tight binding
What all share (conditions): protein: recombinant; tags: N-terminal GST; dsDNA, one strand shown

One assay addresses T1, ELK1 (Homo sapiens, UniProt P19419 1-428).
T1 sequence: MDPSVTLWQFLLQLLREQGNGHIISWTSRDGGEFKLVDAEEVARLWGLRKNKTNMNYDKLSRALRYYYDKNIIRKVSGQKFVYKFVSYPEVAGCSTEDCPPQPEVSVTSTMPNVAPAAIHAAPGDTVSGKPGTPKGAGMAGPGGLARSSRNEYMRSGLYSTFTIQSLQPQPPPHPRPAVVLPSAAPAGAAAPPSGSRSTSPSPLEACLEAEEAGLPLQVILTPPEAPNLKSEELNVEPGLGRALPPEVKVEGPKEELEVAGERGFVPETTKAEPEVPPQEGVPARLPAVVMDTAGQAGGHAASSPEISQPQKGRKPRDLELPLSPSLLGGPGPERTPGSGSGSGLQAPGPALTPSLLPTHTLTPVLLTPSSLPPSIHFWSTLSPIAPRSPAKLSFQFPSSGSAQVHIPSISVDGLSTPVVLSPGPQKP
In a few lines: (§1)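 A tag-only sample was pooled with DNA-barcoded human transcription factors that had been expressed in yeast as GST fusions and captured on glutathione beads. The pools were incubated for 30 min at room temperature with 200 nmole of a random double-stranded 16-mer DNA library in Tris/NaCl/DTT/glycerol buffer, then washed, crosslinked with 0.1% formaldehyde, proximity-ligated (BsaI/T4 ligase, 1 h, 37 °C), PCR-amplified and sequenced on an Illumina NextSeq500. Binding signal is each hexamer's read frequency for a factor divided by its frequency for the tag-only sample.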

For another assay, the target named is T2, GABPA (Homo sapiens, UniProt Q06546 1-454).
T2 sequence: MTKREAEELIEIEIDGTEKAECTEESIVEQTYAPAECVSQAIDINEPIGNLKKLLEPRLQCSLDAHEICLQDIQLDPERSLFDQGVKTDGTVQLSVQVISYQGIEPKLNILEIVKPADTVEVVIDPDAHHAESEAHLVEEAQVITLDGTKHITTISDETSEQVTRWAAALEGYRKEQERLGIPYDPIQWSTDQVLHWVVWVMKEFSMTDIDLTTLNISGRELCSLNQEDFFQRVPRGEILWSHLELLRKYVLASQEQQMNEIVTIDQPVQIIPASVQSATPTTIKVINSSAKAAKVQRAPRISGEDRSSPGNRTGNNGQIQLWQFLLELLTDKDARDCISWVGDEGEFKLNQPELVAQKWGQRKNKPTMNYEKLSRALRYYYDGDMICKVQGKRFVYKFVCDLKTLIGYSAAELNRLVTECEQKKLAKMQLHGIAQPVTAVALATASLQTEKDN
In a few lines: as §1

The target of another assay is T3, EHF (Homo sapiens, UniProt Q9NZC4 1-300).
T3 sequence: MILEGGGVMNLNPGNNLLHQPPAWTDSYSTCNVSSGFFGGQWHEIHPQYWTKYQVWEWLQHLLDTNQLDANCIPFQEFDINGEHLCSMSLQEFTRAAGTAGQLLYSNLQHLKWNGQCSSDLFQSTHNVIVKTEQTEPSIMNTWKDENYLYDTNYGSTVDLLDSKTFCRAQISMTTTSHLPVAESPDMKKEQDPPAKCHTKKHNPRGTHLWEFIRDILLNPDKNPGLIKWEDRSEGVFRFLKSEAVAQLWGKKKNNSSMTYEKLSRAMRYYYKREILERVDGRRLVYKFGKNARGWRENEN
Put shortly:
as §1

The target of the next assay is T4, ELK3 (Homo sapiens, UniProt P41970 1-407).
T4 sequence: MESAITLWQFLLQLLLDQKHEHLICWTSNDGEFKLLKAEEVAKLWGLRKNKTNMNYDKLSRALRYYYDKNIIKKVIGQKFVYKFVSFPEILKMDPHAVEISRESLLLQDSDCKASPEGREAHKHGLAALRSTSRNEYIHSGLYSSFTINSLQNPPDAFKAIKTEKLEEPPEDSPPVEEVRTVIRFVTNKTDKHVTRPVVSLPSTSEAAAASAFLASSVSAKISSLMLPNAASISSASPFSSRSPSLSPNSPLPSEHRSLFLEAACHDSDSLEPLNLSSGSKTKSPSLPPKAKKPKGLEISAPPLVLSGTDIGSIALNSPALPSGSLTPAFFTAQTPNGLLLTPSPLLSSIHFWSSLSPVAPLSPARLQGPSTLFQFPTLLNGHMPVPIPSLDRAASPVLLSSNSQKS
Put shortly: as §1

Another assay concerns the target ETV5 (Homo sapiens, UniProt P41161 1-510). In a few lines:
as §1

In a further assay the target is T5, SPIC (Homo sapiens, UniProt Q8N5J4 1-248).
T5 sequence: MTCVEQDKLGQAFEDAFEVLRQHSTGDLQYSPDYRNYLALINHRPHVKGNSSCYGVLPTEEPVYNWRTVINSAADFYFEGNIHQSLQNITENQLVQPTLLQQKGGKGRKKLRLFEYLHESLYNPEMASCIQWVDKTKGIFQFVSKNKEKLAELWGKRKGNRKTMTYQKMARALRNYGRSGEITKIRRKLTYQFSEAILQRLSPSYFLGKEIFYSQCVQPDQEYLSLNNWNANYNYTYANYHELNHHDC
Put shortly:
as §1

In another assay the target is T6, ELF3 (Homo sapiens, UniProt P78545 1-371).
T6 sequence: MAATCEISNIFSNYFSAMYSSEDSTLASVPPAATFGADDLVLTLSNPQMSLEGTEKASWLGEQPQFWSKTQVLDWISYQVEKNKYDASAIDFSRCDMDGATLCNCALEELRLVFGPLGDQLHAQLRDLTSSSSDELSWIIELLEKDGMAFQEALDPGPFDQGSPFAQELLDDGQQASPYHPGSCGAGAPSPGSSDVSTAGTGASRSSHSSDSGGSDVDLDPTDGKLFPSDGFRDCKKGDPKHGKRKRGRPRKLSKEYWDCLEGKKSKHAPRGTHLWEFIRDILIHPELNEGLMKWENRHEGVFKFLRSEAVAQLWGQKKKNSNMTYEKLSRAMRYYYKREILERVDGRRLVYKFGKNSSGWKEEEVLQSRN
In a few lines: as §1

For the next assay, the target named is T7, ERF (Homo sapiens, UniProt P50548 1-548).
T7 sequence: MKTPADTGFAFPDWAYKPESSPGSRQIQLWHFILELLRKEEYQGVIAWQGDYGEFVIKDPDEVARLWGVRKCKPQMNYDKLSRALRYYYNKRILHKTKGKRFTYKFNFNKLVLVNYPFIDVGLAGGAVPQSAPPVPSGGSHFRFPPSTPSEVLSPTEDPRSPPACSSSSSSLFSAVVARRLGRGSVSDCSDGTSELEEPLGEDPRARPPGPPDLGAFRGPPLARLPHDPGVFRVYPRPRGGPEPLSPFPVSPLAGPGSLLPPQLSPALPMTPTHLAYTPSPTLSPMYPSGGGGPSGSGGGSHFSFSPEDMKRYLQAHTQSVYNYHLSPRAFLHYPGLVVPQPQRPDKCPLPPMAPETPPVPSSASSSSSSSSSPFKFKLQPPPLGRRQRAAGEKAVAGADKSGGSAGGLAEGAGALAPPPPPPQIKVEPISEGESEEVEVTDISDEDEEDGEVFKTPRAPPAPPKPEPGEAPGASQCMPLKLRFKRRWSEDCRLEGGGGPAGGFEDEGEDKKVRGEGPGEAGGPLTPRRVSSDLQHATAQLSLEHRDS
In a few lines:
as §1

The next assay has as its target T8, ETS2 (Homo sapiens, UniProt P15036 1-469).
T8 sequence: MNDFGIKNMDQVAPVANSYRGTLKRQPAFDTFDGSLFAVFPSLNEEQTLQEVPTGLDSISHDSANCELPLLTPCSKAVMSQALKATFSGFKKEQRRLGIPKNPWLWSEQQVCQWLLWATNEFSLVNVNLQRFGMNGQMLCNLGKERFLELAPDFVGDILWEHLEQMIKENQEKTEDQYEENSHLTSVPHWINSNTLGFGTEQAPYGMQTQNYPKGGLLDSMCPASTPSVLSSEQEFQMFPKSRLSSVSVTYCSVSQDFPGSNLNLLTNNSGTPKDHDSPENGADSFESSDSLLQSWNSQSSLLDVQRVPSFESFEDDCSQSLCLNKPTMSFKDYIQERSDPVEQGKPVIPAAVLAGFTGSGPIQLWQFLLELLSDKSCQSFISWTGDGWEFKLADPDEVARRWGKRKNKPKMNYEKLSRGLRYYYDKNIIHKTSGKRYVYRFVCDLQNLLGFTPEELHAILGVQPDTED
Put shortly: as §1

The target of another assay is T9, SPDEF (Homo sapiens, UniProt O95238 1-335).
T9 sequence: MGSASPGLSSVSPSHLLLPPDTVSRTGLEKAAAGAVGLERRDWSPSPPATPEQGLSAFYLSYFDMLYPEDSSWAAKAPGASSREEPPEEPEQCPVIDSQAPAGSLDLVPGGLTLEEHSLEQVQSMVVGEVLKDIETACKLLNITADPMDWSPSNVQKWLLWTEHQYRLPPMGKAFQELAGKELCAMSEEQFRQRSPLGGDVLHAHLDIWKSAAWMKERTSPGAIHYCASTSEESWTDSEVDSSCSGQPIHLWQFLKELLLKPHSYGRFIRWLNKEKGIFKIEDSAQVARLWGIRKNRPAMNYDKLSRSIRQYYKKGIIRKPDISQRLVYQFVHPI
Put shortly:
as §1

Another assay concerns the target T10, ETV3 (Homo sapiens, UniProt P41162-2 1-143).
T10 sequence: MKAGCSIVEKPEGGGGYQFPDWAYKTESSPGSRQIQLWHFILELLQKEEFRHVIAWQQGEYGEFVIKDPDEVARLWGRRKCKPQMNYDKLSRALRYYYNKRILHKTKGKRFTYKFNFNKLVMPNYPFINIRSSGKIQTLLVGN
In a few lines: as §1

Another assay has as its target T11, ERG (Homo sapiens, UniProt P11308 1-479).
T11 sequence: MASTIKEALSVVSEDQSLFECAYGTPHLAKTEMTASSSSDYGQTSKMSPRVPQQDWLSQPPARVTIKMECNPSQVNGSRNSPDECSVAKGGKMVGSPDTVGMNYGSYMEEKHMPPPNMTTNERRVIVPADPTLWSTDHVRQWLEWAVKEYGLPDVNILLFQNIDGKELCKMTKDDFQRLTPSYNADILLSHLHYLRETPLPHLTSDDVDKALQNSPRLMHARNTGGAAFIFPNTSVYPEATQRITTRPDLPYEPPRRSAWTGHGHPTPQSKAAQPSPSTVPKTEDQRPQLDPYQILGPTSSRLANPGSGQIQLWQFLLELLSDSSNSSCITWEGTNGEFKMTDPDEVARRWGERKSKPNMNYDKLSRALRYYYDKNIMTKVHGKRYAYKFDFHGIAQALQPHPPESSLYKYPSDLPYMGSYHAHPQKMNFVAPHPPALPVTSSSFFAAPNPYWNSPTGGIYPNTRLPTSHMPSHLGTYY
Put shortly: as §1

For another assay, the target named is SPIB (Homo sapiens, UniProt Q01892 1-262). Put shortly: as §1
The target of the next assay is ETV1 (Homo sapiens, UniProt P50549 1-477). In a few lines:
as §1

A further assay addresses T12, ETV7 (Homo sapiens, UniProt Q9Y603 1-341).
T12 sequence: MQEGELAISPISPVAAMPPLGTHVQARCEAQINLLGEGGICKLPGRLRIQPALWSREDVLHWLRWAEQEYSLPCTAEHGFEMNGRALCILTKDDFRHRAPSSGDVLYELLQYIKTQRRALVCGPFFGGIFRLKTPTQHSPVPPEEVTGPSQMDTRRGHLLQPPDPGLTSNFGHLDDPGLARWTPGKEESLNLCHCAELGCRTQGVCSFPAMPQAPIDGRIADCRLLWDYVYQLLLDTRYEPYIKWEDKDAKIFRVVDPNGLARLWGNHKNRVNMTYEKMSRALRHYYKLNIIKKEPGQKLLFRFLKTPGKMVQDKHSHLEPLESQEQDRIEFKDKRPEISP
In a few lines:
as §1

A further assay addresses ETV6 (Homo sapiens, UniProt P41212 1-452). Put shortly: as §1

Sequence of ETV5 (P41161 whole entry): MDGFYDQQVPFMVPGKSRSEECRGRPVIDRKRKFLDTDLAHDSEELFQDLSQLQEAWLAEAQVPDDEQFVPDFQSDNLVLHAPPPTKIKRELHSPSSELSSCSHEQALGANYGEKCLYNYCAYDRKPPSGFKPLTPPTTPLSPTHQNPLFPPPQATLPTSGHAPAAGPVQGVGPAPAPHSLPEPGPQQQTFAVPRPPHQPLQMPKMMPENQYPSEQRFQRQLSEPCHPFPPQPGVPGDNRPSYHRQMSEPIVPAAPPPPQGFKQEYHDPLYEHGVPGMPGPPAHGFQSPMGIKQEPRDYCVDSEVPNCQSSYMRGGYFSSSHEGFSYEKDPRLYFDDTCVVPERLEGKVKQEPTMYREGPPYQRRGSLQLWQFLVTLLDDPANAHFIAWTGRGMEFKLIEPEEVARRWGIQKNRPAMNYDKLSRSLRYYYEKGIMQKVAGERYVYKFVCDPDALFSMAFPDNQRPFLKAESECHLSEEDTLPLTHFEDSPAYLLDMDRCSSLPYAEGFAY
Sequence of ETV1 (P50549 whole entry): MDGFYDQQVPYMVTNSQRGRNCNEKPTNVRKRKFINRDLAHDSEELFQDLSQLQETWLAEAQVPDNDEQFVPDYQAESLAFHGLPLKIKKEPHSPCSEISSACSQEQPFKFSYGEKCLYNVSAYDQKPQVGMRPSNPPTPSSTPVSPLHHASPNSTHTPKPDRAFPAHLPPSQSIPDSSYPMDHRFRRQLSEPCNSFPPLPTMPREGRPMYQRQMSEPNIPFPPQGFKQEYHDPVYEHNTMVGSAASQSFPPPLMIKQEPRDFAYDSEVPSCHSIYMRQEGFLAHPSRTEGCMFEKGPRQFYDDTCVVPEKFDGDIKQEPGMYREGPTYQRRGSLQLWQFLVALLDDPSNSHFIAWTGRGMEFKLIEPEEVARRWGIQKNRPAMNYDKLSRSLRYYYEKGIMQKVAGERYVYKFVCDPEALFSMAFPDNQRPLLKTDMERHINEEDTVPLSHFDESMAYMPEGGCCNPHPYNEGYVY
Sequence of ETV6 (P41212 whole entry): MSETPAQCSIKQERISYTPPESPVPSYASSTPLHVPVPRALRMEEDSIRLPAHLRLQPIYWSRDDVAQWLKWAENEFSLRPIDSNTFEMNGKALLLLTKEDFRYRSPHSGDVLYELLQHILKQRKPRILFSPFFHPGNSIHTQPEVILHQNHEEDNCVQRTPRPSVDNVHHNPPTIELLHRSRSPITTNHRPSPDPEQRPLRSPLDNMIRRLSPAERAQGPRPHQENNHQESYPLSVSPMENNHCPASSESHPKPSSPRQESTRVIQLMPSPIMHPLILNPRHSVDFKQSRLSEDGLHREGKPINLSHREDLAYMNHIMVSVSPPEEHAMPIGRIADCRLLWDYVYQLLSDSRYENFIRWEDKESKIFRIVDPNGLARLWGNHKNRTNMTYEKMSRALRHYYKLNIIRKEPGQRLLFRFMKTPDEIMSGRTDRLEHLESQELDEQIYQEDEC
Sequence of SPIB (Q01892 whole entry): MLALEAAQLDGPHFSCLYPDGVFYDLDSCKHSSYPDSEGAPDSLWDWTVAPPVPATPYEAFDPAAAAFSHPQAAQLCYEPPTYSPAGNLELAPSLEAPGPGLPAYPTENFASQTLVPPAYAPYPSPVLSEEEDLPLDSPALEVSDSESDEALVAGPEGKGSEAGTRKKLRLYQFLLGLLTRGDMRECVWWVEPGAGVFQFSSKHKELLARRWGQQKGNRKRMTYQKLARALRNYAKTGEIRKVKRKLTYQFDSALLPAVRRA

Consider TATGAG, for which the binding signal with ELK1 was 1.02 fold enrichment (6-mer frequency, TF over GST control); in the assay with GABPA it was 1.03 fold enrichment (6-mer frequency, TF over GST control); with EHF it was 1.04 fold enrichment (6-mer frequency, TF over GST control); in the assay with ELK3 it was 1.02 fold enrichment (6-mer frequency, TF over GST control); with ETV5, 1.02 fold enrichment (6-mer frequency, TF over GST control); with SPIC it was 1.16 fold enrichment (6-mer frequency, TF over GST control). The binding signal was 1.08 fold enrichment (6-mer frequency, TF over GST control) in the assay with ELF3; 1.1 fold enrichment (6-mer frequency, TF over GST control) with ERF; 1 fold enrichment (6-mer frequency, TF over GST control) with ETS2; 1.01 fold enrichment (6-mer frequency, TF over GST control) with SPDEF; 1.09 fold enrichment (6-mer frequency, TF over GST control) in the assay with ETV3.

With GCCGGA, the binding signal was 1.17 fold enrichment (6-mer frequency, TF over GST control) with ELK1; 1.27 fold enrichment (6-mer frequency, TF over GST control) with ERG; 1.08 fold enrichment (6-mer frequency, TF over GST control) with EHF; 1.01 fold enrichment (6-mer frequency, TF over GST control) in the assay with SPIB; 1.11 fold enrichment (6-mer frequency, TF over GST control) with ELK3; 1.16 fold enrichment (6-mer frequency, TF over GST control) with ETV5. For the same sequence, the binding signal with ELF3 is 1.05 fold enrichment (6-mer frequency, TF over GST control); with ETV1, 1.07 fold enrichment (6-mer frequency, TF over GST control); with ETS2 it was 1.01 fold enrichment (6-mer frequency, TF over GST control); with SPDEF, 1.37 fold enrichment (6-mer frequency, TF over GST control); with ETV7, 1 fold enrichment (6-mer frequency, TF over GST control); with ETV3 it was 1.1 fold enrichment (6-mer frequency, TF over GST control). In addition, the binding signal with ETV6 was 1.07 fold enrichment (6-mer frequency, TF over GST control).
